Test results: PubChem BioAssay (NCI)
This is part of a sample that, as a whole, favours compounds with a hit. Of some 83,000 tested, about 20% had one in any assay.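 Treatment: one concentration, 48 hours, 96-well format. Scoring: percent growth, with anything below 10 considered active.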 Unmarked numbers belong to inactive results. The source made the active and inactive calls.

Assays:
Assay in all cases: NCI-60 one-dose screen, 48 h (100 = growth as untreated, 0 = no growth, -100 = all killed)
Conditions in all cases: 10 µM unless noted
DU-145 prostate = system: DU-145 prostate
K-562 leukemia = system: K-562 leukemia
MALME-3M melanoma = system: MALME-3M melanoma
MDA-MB-231 breast = system: MDA-MB-231 breast
RXF 393 renal = system: RXF 393 renal
SF-268 CNS = system: SF-268 CNS
SF-295 CNS = system: SF-295 CNS
SF-539 CNS = system: SF-539 CNS
UACC-257 melanoma = system: UACC-257 melanoma
M14 melanoma = system: M14 melanoma
HCT-15 colon = system: HCT-15 colon
HT29 colon = system: HT29 colon
SNB-75 CNS = system: SNB-75 CNS
SNB-19 CNS = system: SNB-19 CNS
U251 CNS = system: U251 CNS
PC-3 prostate = system: PC-3 prostate
SK-MEL-5 melanoma = system: SK-MEL-5 melanoma
UACC-62 melanoma = system: UACC-62 melanoma
LOX IMVI melanoma = system: LOX IMVI melanoma
SK-MEL-28 melanoma = system: SK-MEL-28 melanoma

Structure (SMILES)	growth (DU-145 prostate)	growth (K-562 leukemia)	growth (MALME-3M melanoma)	growth (MDA-MB-231 breast)	growth (RXF 393 renal)	growth (SF-268 CNS)	growth (SF-295 CNS)	growth (SF-539 CNS)	growth (UACC-257 melanoma)	growth (M14 melanoma)	growth (HCT-15 colon)	growth (HT29 colon)	growth (SNB-75 CNS)	growth (SNB-19 CNS)	growth (U251 CNS)	growth (PC-3 prostate)	growth (SK-MEL-5 melanoma)	growth (UACC-62 melanoma)	growth (LOX IMVI melanoma)	growth (SK-MEL-28 melanoma)
c1csc(-c2c3ccc(=[N+]4CCCCC4)cc-3oc3cc(N4CCCCC4)ccc23)c1	-96.6% (active)	-29.5% (active)	-58.8% (active)	-50.9% (active)	-97% (active)	-88.8% (active)	-53.7% (active)	-91.3% (active)	-69.8% (active)	-87.8% (active)	-70% (active)	-74.2% (active)	-47.4% (active)	-87.6% (active)	-71.7% (active)	-65.7% (active)	-90.5% (active)	-76.1% (active)	-76.2% (active)	-66.4% (active)
CCN(CC)c1nc(SCC(=O)Nc2nc3ccc(C)cc3s2)nc(-c2ccccc2)c1C#N	101%	86.5%	103%	78%	97.3%	88.5%	92.9%	89.2%	96.5%	101%	83.8%	79.6%	85.6%	89.5%	87.6%	67%	90.2%	67.9%	98%	103%
CCCc1cc2c(=O)c(C(=O)OC)c[nH]c2cc1N(CC)CC	112%	96.2%	95.4%	108%	29.3%	102%	85.2%	97.6%	136%	110%	95.9%	110%	104%	99.1%	104%	79.6%	91.5%	83%	108%	112%
COc1cc(C(=O)/C=C/c2c(-c3ccc(F)cc3)nc3sc(C)cn23)cc(OC)c1OC	39.2%	7.75% (active)	6.76% (active)	38.2%	44.2%	40.4%	32.4%	57.7%	21.4%	32.3%	35.5%	41.5%	50.1%	66.5%	32.9%	10.7%	-88.8% (active)	23.1%	25.1%	12.4%
COC(=O)c1c2c(c[n+]([O-])c1C)C(=O)C=CC2=O	74.1%	2.05% (active)	-97.1% (active)	49.9%	57.3%	68.7%	103%	83.5%	-35.1% (active)	-64.5% (active)	12.4%	106%	125%	79.8%	37.7%	65.8%	72%	0.925% (active)	47.3%	49%
OC(COc1ccccc1Cl)COc1ccccc1Cl	116%	100%	96.8%	101%	96.7%	97.3%	104%	95.5%	120%	93.2%	86.1%	92.5%	85.4%	108%	91.5%	95.9%	96.8%	92%	85.3%	94.2%
O=C(NC(Cc1nnc2n(Cc3ccccc3)c(=O)c3c4c(sc3n12)CCCC4)c1ccc(Cl)cc1)c1ccccc1 (stereo not given)	96.7%	91.9%	75.4%	83.2%	34.3%	102%	71.7%	80.2%	105%	68%	68.3%	89.1%	73.7%	88.5%	91.8%	97.8%	81.9%	63.1%	79.4%	103%
O=c1ssc(Cl)c1-c1ccccc1	113%	102%	100%	97%	86.7%	134%	102%	90.7%	91.3%	96.7%	101%	103%	90.5%	111%	104%	79.5%	97.1%	95.4%	92.5%	100%
Cc1ccc(C(=O)C2=C(O)C(=O)N(Cc3cccnc3)C2c2ccccc2F)o1 (stereo not given)	105%	76.7%	101%	106%	95.8%	98.1%	93.1%	95.1%	95.7%	101%	93.8%	108%	94.6%	105%	91.6%	96.7%	100%	102%	80.8%	115%
O=C(Nc1ccc(Nc2ccncc2)cc1)c1ccc(C(=O)Nc2ccc(Nc3ccncc3)cc2)cc1	85.8%	53.5%	5.82% (active)	84.4%	100%	75%	91.7%	82.6%	24.2%	44.2%	79.7%	32.9%	109%	77.4%	64.2%	60.4%	34.4%	38.3%	65.5%	43.4%
CN1CCN(CCCOc2ccc3nc(Nc4ccc(F)c(F)c4)ccc3c2)CC1	39.9%	-30.3% (active)	3.13% (active)	-31.6% (active)	48.6%	46.5%	-51.4% (active)	14.3%	-52.9% (active)	-53.1% (active)	-29.3% (active)	-36.2% (active)	24.3%	26.5%	13.7%	22.5%	-6.85% (active)	-67.1% (active)	-89.5% (active)	-67.4% (active)
COc1nc2c(c(=O)n1C)CN(c1ccccc1)C(=O)CN2C	66.3% [100 µM]	55.2% [100 µM]	74.3% [100 µM]	47.5% [100 µM]	60.4% [100 µM]	63.4% [100 µM]	50.7% [100 µM]	60.8% [100 µM]	73.6% [100 µM]	68% [100 µM]	52.7% [100 µM]	62.3% [100 µM]	45% [100 µM]	57.4% [100 µM]	62.6% [100 µM]	37.7% [100 µM]	48.4% [100 µM]	43.9% [100 µM]	70.3% [100 µM]	90.4% [100 µM]
O=C1/C(=C\c2c[nH]c3ccccc23)c2ccccc2N1c1c(Cl)cccc1Cl	14.5%	-0.66% (active)	-16.8% (active)	-2.7% (active)	-43.5% (active)	23.7%	-47.9% (active)	-59.9% (active)	23.6%	-86.3% (active)	5.59% (active)	-29.6% (active)	39.2%	37%	-34% (active)	2.68% (active)	-39.2% (active)	-58.6% (active)	-100% (active)	-30.6% (active)
COc1cc(N=Nc2cc(Cc3ccc(N(C)C)cc3)c(N)cc2N(C)C)c2ncccc2c1	-48.7% (active)	-36.8% (active)	-17.6% (active)	-45.1% (active)	-79.7% (active)	17.3%	11.8%	-85.8% (active)	-33% (active)	-15.7% (active)	-13.2% (active)	-65.4% (active)	28.1%	6.94% (active)	-54.8% (active)	3.89% (active)	-13.8% (active)	-34% (active)	-83.2% (active)	15.7%
Cc1cc(C)c2c(-c3nnc(N)s3)cc(=O)oc2c1	108%	93%	106%	101%	109%	99.9%	98.7%	90.5%	107%	104%	98.4%	112%	98.8%	99.4%	103%	98.9%	98.5%	89.8%	96.7%	104%
